The results in this text go back to PubChem BioAssay (Tox21).

Structures are written as SMILES. Unmarked numbers belong to inactive results. Results filed as inconclusive are left out. Activity calls are given as the source filed them. Unless noted, calls come from the whole dose curve; as a rule, active = well fitted curve in the direction sought with a large enough effect in the repeat runs; inconclusive = weak or mixed curves; inactive = no such curve, though single readings can be large; an effect the other way counts as inactive or inconclusive.

Assay [1] is described as follows: A CellTox Green Cytotoxicity Assay to monitor cytotoxicity in HepG2 cells - 8 hour (AID 1224890). Note: nearly all actives have a fitted effect of over 45% in size. The gist of the method: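 Fluorescent DNA-binding dye, 600 HepG2 cells/well, 5 h preincubation then compound in DMSO; same plates read at 0–40 h, 37 C.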
A short description of assay [2]: qHTS assay to identify small molecule antagonists of the androgen receptor (AR) signaling pathway using the MDA cell line in the presence of 0.5 nM R1881 - cell viability counter screen (AID 1259242). Note: nearly all actives have a fitted effect of over 45% in size. The gist of the method:
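Human breast carcinoma MDA-kb2 cells, cultured without CO2, receive compounds alongside 0.5 nM (final) R1881 agonist. After 16 hr at 37C, viability is taken as live-cell protease signal.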
Background: In qHTS, concentration-response curves come from the screen itself.

Assay [3] can be described thus: qHTS assay to identify small molecule phospholipidosis (PLD) inducers (AID 1259344; active = well fitted curve in the direction sought with a large enough effect; an effect the other way counts as inactive or inconclusive). The method in brief:
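After 4 h attachment on collagen I, HepG2 cells were dosed with compound alongside LipidTOX Red, kept 24 h at 37 C, fixed, and imaged for lamellar phospholipid pits.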

Assay [4] in a line: qHTS assay to identify small molecule HDAC inhibitors (AID 1259364). Note: potency is the fitted concentration of half-maximal effect.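 Note: wild-type HCT-116 cells with endogenous class I/II HDAC activity; nearly all actives have a fitted effect of over 45% in size.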 The method in brief: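 After a 2 hr compound incubation (37C, 5% CO2), HCT-116 cells seeded at 1,500/well the day before received HDAC-Glo reagent; signal read as luminescence after 30 min at room temperature.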
Assay [5] can be described thus: qHTS assay to identify small molecule HDAC inhibitors - cell viability counter screen (AID 1259365). Note: series mostly up to about 92 µM; nearly all actives have a fitted effect of over 50% in size. The method in brief: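 Wild-type HCT-116 cells, 1,500/well, cultured overnight, then compound-treated 2 h at 37 C. Viability measured as ATP luminescence with CellTiter-Glo after 30 min at room temperature.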
Assay [6] in a line: qHTS assay to identify small molecule agonists of the sonic hedgehog signaling (Shh) pathway - cell viability counter screen (AID 1259366). Note: nearly all actives have a fitted effect of over 50% in size. The method in brief: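 NIH/3T3-derived Gli1-Luc reporter cells, 2,000 per well, received compound after 4 h and were treated about 23 h at 37C. Viability measured in the same wells by CellTiter-Fluor fluorescence after 1 h.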
Assay [7] is described as follows: qHTS assay to identify small molecule antagonists of the sonic hedgehog signaling (Shh) pathway - cell viability counter screen (AID 1259367). Note: nearly all actives have a fitted effect of over 55% in size. Note: potency is the fitted concentration of half-maximal effect. The method in brief: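 Conditioned medium drove Shh signaling in 3T3 Gli1-Luc cells exposed to compounds at 37C and 5% CO2. Viability was determined from CellTiter-Fluor fluorescence, with reagent incubated 1 hr after 23 hr of treatment.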

Assay [8] is described as follows: qHTS assay to identify small molecule antagonists of the sonic hedgehog signaling (Shh) pathway (AID 1259369; calls by dose curve; note: nearly all actives have a fitted effect of over 45% in size; note: potency is the fitted concentration of half-maximal effect). The gist of the method: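 Gli1 transcriptional reporter (firefly Luc) in NIH/3T3 background, conditioned-medium activated. 24hr exposure, luminescence endpoint.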
Assay [9] is described as follows: qHTS assay to identify small molecule agonists of the androgen receptor (AR) signaling pathway in the presence of an antagonist - cell viability counter screen (AID 1259379).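 Note: MDA-kb2 human breast cancer cells carrying an MMTV luciferase reporter; series mostly up to about 92 µM; nearly all actives have a fitted effect of over 25% in size.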 The method in brief:
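Counter screen for cell viability run in parallel with the AR agonist-mode luciferase assay. MDA-kb2 cells were co-treated with nilutamide (3.0uM final) and compounds, then incubated 16 hr at 37C, and CellTiter-Fluor fluorescence was measured.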

The nature of assay [10]: qHTS assay to identify small molecule agonists of the estrogen receptor beta (ER-beta) signaling pathway - cell viability counter screen (AID 1259380). Note: nearly all actives have a fitted effect of over 30% in size. Note: potency is the fitted concentration of half-maximal effect. The gist of the method:
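In this qHTS counter screen, HEK293T cells carrying an ER-beta/UAS beta-lactamase reporter, grown in 2% charcoal-stripped FBS, received compound for 16 hr; ATP-based CellTiter-Glo luminescence was then read after 30 min at room temperature.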

Assay [11] is described as follows: qHTS assay to identify small molecule agonists or antagonists of the thyroid stimulating hormone receptor (TSHR) signaling pathway - wild type cell line counter screen (AID 1259384; calls by dose curve). The method in brief:
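Wild-type HEK293 cells were plated 18 h at 37 C/5% CO2, pin-dosed with compound plus Ro20-1724 medium, held 30 min at room temperature, then given cAMP-d2 and anti-cAMP-cryptate; fluorescence was read after 1 h. Fifteen concentrations, triplicate.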

A short description of assay [12]: qHTS assay to identify small molecule agonists of the sonic hedgehog signaling (Shh) pathway (AID 1259368; calls by dose curve;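 note: NIH/3T3-derived 3T3Gli1-Luc cells carrying a stable Gli1-driven firefly luciferase reporter; series mostly up to about 92 µM; nearly all actives have a fitted effect of over 15% in size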). The method in brief:
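Stable NIH/3T3 Gli1-Luc reporter clone; 24 hr cpd exposure after a 4 hr settling period; luminescence endpoint.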

Assay [13] has as its target Estrogen receptor beta (Homo sapiens) (UniProt Q92731). Kind of assay: qHTS assay to identify small molecule agonists of the estrogen receptor beta (ER-beta) signaling pathway (AID 1259377; active = well fitted activation curve with a large enough effect in the signal ratio in the repeat runs, not every such curve was filed as active; the % refers to the signal ratio). The method in brief: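 ER-beta-UAS-bla HEK293T cells in medium with 2% charcoal-stripped FBS were exposed to compounds for 16 h at 37C. Beta-lactamase reporter activity was read as fluorescence after 2 h with LiveBLAzer B/G FRET substrate at room temperature.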

Assay [14] shares this target. Put plainly: qHTS assay to identify small molecule antagonists of the estrogen receptor beta (ER-beta) signaling pathway (AID 1259378; active = well fitted inhibition curve with a large enough effect in the signal ratio in the repeat runs, not every such curve was filed as active; the % refers to the signal ratio). The gist of the method: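 ER-beta-UAS-bla HEK293T (GripTite) cells in 2% charcoal-stripped FBS medium were preincubated 6 hr at 37C, dosed with compound, then stimulated with 1 nM E2 (final) for 16 hr; beta-lactamase reporter read by B/G FRET fluorescence after 2 hr substrate loading.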

A short description of assay [15]: qHTS assay to identify small molecule antagonists of the estrogen receptor beta (ER-beta) signaling pathway - cell viability counter screen (AID 1259382). Note: series mostly up to about 92 µM; nearly all actives have a fitted effect of over 55% in size. The method in brief:
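HEK293T ER-beta-UAS-bla, 2% charcoal-stripped FBS; compounds + 1nM E2 16 hr 37C; CellTiter-Glo luminescence, 30 min RT.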

For assay [16], the target named is Estrogen receptor (Homo sapiens) (UniProt P03372). Kind of assay: qHTS assay to identify small molecule agonists of the estrogen receptor alpha (ER-alpha) signaling pathway in the presence of an antagonist (AID 1259383; calls by dose curve; note: top concentration of the series differs between compounds; nearly all actives have a fitted effect of over 15% in size). The gist of the method: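 ER-alpha agonism measured under antagonist challenge: 10.0nM ICI-182,780 (final) plus compound, 15 concentrations, 22hr, VM7Luc4E2 ERE-luciferase cells. Read by luminescence.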
Chain of Estrogen receptor (Homo sapiens) (P03372 whole entry, looked up): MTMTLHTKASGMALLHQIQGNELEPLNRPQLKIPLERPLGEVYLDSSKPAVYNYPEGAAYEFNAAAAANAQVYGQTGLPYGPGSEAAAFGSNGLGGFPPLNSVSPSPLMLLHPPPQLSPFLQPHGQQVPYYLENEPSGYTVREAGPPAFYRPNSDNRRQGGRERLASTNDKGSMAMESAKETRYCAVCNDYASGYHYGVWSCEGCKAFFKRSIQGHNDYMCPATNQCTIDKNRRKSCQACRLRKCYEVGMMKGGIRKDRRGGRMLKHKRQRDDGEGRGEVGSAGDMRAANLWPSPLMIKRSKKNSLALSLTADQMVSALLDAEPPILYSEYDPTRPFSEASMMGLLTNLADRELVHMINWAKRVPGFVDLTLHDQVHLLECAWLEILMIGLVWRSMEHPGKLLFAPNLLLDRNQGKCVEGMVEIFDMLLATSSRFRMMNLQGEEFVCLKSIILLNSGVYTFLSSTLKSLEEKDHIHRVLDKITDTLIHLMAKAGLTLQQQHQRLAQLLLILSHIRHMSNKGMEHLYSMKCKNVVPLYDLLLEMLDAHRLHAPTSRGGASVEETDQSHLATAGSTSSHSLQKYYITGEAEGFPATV

Assay [17] in a line: qHTS assay to identify small molecule antagonists of the estrogen receptor alpha (ER-alpha) signaling pathway using the BG1 cell line in the presence of 0.1 nM 17-beta-estradiol - cell viability counter screen (AID 1259241). Note: nearly all actives have a fitted effect of over 40% in size. The method in brief:
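VM7Luc4E2 cells (endogenous full-length ER-alpha, 4xERE-luciferase), cultured 5 days in charcoal-stripped serum, exposed to compounds with 0.1 nM 17beta-estradiol (final) for 22 hr at 37C. Viability read in same wells as live-cell protease fluorescence after 30 min.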

The target in assay [18] is Estrogen receptor (Homo sapiens) (UniProt P03372). Put plainly: qHTS assay to identify small molecule antagonists of the estrogen receptor alpha (ER-alpha) signaling pathway using the BG1 cell line in the presence of 0.1 nM 17-beta-estradiol (AID 1259244). Note: nearly all actives have a fitted effect of over 50% in size. The method in brief:
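Seeding of stripped-serum-adapted VM7Luc4E2 cells, 24 h attachment, compound transfer, then 0.1 nM final 17beta-estradiol; after 22 h incubation, ONE-Glo reagent and luminescence reading.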

Chain of Estrogen receptor beta (Homo sapiens) (Q92731 whole entry, looked up): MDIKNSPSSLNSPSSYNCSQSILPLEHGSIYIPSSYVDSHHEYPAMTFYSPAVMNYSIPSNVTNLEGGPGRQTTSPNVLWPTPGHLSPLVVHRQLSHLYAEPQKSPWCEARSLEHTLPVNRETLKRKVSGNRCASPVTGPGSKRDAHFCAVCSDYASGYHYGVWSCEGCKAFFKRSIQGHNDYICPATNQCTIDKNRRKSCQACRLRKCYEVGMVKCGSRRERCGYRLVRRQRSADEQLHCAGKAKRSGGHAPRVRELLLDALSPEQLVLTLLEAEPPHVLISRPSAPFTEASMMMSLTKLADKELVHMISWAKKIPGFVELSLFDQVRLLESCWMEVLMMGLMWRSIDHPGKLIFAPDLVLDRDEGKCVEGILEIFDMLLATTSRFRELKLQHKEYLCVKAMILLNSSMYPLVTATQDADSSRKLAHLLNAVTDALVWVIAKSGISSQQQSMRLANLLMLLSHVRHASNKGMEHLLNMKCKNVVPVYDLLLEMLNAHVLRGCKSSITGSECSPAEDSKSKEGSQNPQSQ

`NC/C=C/C(=O)O`: the Potency entry in assay [1], in [4], in assay [6], in assay [7], in assay [8] and in [9] was “inactive” throughout. Further, the Potency entry in assay [10] was “inactive”. In addition, the result in [2], in [3], in [5] and in assay [11] was inactive.
Take `CC(C)Nc1nc(N)nc(Cl)n1`: the Potency result in assay [1], in assay [4], in [6], in [7], in assay [12] and in [9] was “inactive” in each case. The Potency result in assay [10] is “inactive”. Also, the result in assay [2], in [5], in [13] and in [11] was inactive.
On to `Cc1ccccc1C(=O)Nc1ccc(C(=O)N2CCCC(O)c3cc(Cl)ccc32)c(C)c1` (stereo unspecified), for which the Potency result in assay [1], in assay [4], in assay [6], in [7], in [12] and in assay [8] was “inactive” each time. Moreover, the Potency entry in assay [9] was “inactive”. Moreover, the result in assay [2] and in assay [5] was inactive. For the same molecule, the Potency in [10] was 23.7 µM (active).
As for `O=C1C=CC(=O)O1`, the Potency result in assay [1], in assay [4], in assay [6], in [7], in assay [12] and in assay [8] was “inactive” throughout. Further, the Potency result in [14], in assay [9], in assay [10] and in assay [16] was “inactive” throughout. Also, the call in assay [5], in assay [13], in [15] and in [11] was inactive.
Turning to `CC(C)=CCC[C@](C)(O)[C@@H]1CC=C(C)CC1`, the Potency result in assay [17], in assay [4], in assay [6], in assay [7], in assay [12] and in assay [8] was “inactive” throughout. Moreover, the Potency result in [14], in assay [9] and in assay [10] was “inactive” throughout. The result in assay [2], in [5], in assay [13], in assay [15] and in assay [11] was inactive.
For `CC[C@H]1CC[C@H](NCc2cc3c(cc2OC)[C@H]2C[C@H]2C(=O)N3C)[C@H](c2ccccc2)N1`, the Potency entry in [1], in assay [4], in [12], in [14] and in assay [16] was “inactive” in each case. The outcome in assay [2], in assay [5], in assay [13] and in assay [11] was inactive. Further, the Potency in assay [7] was 8.63 µM (active); in assay [8], 4.33 µM (active).
On to `CC1CN(c2ccccc2)NC1=O` (stereo unspecified), for which the Potency result in [1], in assay [6], in assay [12], in assay [8] and in assay [9] was “inactive” each time. The Potency in assay [4] was 24.3 µM (active). In addition, the call in assay [5], in assay [15] and in [11] was inactive.
As for `CCCCC1CCC(=O)O1` (stereo unspecified), the Potency entry in assay [1], in [18], in assay [4], in [6], in assay [7] and in [8] was “inactive” throughout. In addition, the Potency entry in assay [14], in assay [9], in [10] and in [16] was “inactive” in each case. Moreover, the outcome in assay [2], in [5], in assay [13], in assay [15] and in assay [11] was inactive.
Turning to `O=C(O)C(=O)Cc1c[nH]c2ccccc12`, the Potency result in [1], in assay [4], in assay [6], in [12], in assay [8] and in [9] was “inactive” in each case. The Potency result in assay [10] and in [16] was “inactive” in each case. For the same molecule, the result in assay [2], in assay [5], in [15] and in [11] was inactive.
Turning to `CC(C)O`, the Potency result in assay [1], in assay [4], in assay [12], in assay [14], in assay [9] and in assay [10] was “inactive” throughout. For the same molecule, in assay [16], the Potency entry is “inactive”. In addition, the outcome in assay [2], in assay [3], in assay [5], in assay [13], in assay [15] and in [11] was inactive. Further, the Potency in assay [8] was 29.3 µM (active).
